The list is not random: actives were taken first. Their share in the collection is about 5.9%.
Rtt109 Vps75: blocks Candida albicans Rtt109/Vps75 acetyltransferase activity; purified Rtt109/Vps75, ThioGlo CoA-SH fluorescence, 4 h; inhibition, % at 34.9 µM; 0.16% of 330,000 active;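 active = inhibition of at least 50% in every replicate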
ABHD5 PLIN5 PPI: blocks binding of human ABHD5 to perilipin-5; Q00G26+Q8WTS1; 0.78% of 360,000 active; Split G. princeps luciferase complementation, luminescence, 4 h; AID 602281; inhibition, % at 4 µM;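 active = inhibition above the mean inhibition across every tested compound plus 3 SD, cut at about 22% in these data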
Target sequence (Q00G26 whole entry, looked up): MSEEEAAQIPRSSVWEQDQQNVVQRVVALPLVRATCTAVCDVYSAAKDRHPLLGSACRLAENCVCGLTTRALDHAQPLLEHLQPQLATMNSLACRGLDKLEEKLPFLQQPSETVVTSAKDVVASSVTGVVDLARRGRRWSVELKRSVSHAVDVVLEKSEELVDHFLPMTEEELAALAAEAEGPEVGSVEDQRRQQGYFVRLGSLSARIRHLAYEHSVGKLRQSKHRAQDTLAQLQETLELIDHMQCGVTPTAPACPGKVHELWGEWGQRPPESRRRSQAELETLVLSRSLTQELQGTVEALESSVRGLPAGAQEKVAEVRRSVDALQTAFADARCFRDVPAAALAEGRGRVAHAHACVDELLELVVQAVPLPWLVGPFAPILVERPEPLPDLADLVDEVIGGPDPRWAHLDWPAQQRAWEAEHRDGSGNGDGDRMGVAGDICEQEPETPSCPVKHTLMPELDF
Target sequence (Q8WTS1 whole entry, looked up): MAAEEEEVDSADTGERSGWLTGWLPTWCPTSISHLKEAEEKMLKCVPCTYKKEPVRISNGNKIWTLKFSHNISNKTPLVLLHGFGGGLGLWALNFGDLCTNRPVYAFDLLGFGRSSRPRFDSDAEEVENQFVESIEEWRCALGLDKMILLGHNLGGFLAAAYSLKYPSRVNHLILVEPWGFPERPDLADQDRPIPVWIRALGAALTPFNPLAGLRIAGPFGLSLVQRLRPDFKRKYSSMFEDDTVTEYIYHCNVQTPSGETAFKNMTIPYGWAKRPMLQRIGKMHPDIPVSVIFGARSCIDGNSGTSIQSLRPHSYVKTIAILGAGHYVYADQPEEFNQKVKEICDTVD
PRMT1 FP inh: PRMT1 (human) inhibition, primary screen; recombinant PRMT1, activity-based probe fluorescence polarization; Q99873; inhibition, % at 2.79 µM; 1.3% of 370,000 active; AID 652257;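 active = inhibition above about 21% made by adding two undisclosed values, limit read from the data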
rCAG binder: binds r(CAG) RNA repeats | r(CAG) RNA repeat, TO-PRO-1 dye displacement fluorescence | inhibition, % at 3 µM | 1.3% of 370,000 active | AID 651821;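 active = inhibition above the plate cutoff, the mean of all test compounds on that plate plus 3 SD, cut at about 35% in these data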;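 also: higher means more dye released from RNA so lower well fluorescence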
ALR inh: human ALR oxidase inhibition via reduced H2O2; purified ALR, DTT oxidation, H2O2 HRP-luminol luminescence; 3.8% of 290,000 active; inhibition, % (no concentration beside the values);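 active = mean replicate inhibition above about 79%, with every replicate also reaching it, limit read from the data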
LANA-H2B inh: blocks KSHV LANA binding to histone H2A/H2B. cell-free LANA-H2A/H2B peptide, fluorescence polarization. Q9QR71. 0.6% of 320,000 active. inhibition, % (test concentration not listed); in the data active = inhibition mostly above about 10%, no sharp cut-off; inactive = mostly below about 6.7%
Hits are given with their value; – = inactive; · = not tested or not shown; + = active, no number.

SMILES	Rtt109 Vps75	ABHD5 PLIN5 PPI	PRMT1 FP inh	rCAG binder	ALR inh	LANA-H2B inh
CCCC(=O)N1CCC[C@]2(CC[C@H](CCC(=O)OCC)O2)C1	·	·	–	–	·	·
C=CCn1c(COc2ccc(C)cc2)nnc1SCC(=O)c1ccc(-c2ccccc2)cc1	·	·	–	–	·	·
O=C(CSc1nnc(-c2cccs2)o1)Nc1cc(Cl)cc(Cl)c1	·	·	–	–	·	·
CCNC(=O)C1(C)CCN(Cc2ccc(C#N)cc2)C1 (centres undefined)	·	–	–	–	·	·
O=C(CCNC(=O)c1ccc(Br)cc1)NCc1cccnc1	–	–	–	–	–	22.0
O=C1C(=O)N(CCN2CCOCC2)C(c2ccc([N+](=O)[O-])cc2)/C1=C(/O)c1ccc2c(c1)OCO2 (centres undefined)	–	–	23	–	–	–
Cc1ccc(N(Cc2cc3ccc(C)cc3[nH]c2=O)C(=O)c2ccco2)cc1	–	–	–	–	–	–
O=C1NC(=Nc2ccccc2Cl)S/C1=C\c1ccc(C(=O)O)cc1	–	–	–	–	–	–
Cc1ccc(C(=O)NCCSc2snnc2C)cc1	–	–	–	–	94	–
c1ccc2c(-c3c[nH]c4ccccc34)c3ccccc3nc2c1	–	–	–	–	–	–
CN1CCN(CCCNC(=O)c2ccc3c(c2)N(Cc2ccc(F)cc2)CCS3)CC1	–	–	–	–	98.9	–
Cc1cccc(-c2cnn(-c3ccccc3)c2N)c1	–	–	–	–	–	–
O=C(/C=C/c1ccc[nH]1)c1ccccc1	–	–	–	–	97.5	–
Cc1ccc(NC(=O)/C(C#N)=N/Nc2ccc(C(=O)O)cc2)c(C)c1	–	–	–	–	76.2	–
CCCCCCCCN1C(=O)[C@@H](CC(=O)NCc2cccc3ccccc23)C[C@@]2(C(=O)OC)C1=C[C@H](C(C)(C)C)O[C@@H]2C	·	·	–	–	·	·
Cc1onc(-c2ccc(Cl)cc2)c1-c1ccn(S(=O)(=O)c2ccccc2)n1	·	·	–	–	·	·
COc1ccc(NC(=O)C2CCN(S(=O)(=O)c3cccc4nonc34)CC2)cc1OC	–	–	–	–	–	–
Cc1ccc(C(=O)CCC(=O)OCC(=O)NNC(=O)c2ccc([N+](=O)[O-])cc2)cc1	–	–	–	–	–	–
Cc1ccc(O)c(NC(=O)CCCC(=O)O)c1	–	–	–	–	82	–
O=c1c(O[C@H]2O[C@@H](CO)[C@H](O)[C@@H](O)[C@@H]2O)c(-c2ccc(O)cc2)oc2cc(O)cc(O)c12	–	–	–	–	87	–
O=C(NCCN1CCOCC1)c1cc2sccc2n1Cc1ccc(F)cc1	–	–	–	–	96.6	–
Clc1ccc2nc(-c3cccc(Br)c3)c(Cc3ccccc3)n2c1	·	–	–	–	·	·
S=C(Nc1ccccc1)Nc1ccccn1	·	–	–	–	·	·
O=[N+]([O-])c1ccc(Nc2ccccc2)c2nonc12	–	–	–	–	–	–
CCCCCCC12C(=Cc3cc4c(cc31)OCCO4)c1cc(OC)c(OC)cc1C(CC(=O)OC)N2C(=O)OC (centres undefined)	·	·	–	–	·	·
SMILES	Rtt109 Vps75	ABHD5 PLIN5 PPI	PRMT1 FP inh	rCAG binder	ALR inh	LANA-H2B inh
CCOC(=O)C1CCN(C(=S)NC2CC3C=CC2C3)CC1 (centres undefined)	–	–	–	–	·	21
Cc1nn(Cc2ccc(C(=O)NN)cc2)c(C)c1Cl	–	–	–	–	·	–
O=C(c1ccc(Br)cc1)N1CCN(Cc2ccccc2)CC1	–	–	–	–	–	–
CSc1nc2c(c(=O)[nH]c(=O)n2C)n1Cc1ccccc1Cl	–	–	–	–	–	–
CC(=O)c1ccc(NC(=O)N2CCN(c3ccc(C)cc3)C(C)C2)cc1 (centres undefined)	–	–	–	–	96	–
NNC(=O)c1oc2nc(-c3ccco3)cc(-c3ccco3)c2c1N	·	–	38.3	–	–	–
COc1cccc(CNC(=O)C2CCCN(c3nc4ccccc4o3)C2)c1 (centres undefined)	–	–	–	–	–	14
CCc1ccc([C@@H]2CC=C(C(=O)O)[C@H](c3ccc(Br)cc3)N2S(=O)(=O)c2ccc(C)cc2)cc1	–	–	–	–	·	–
O=C(Nc1cccc2ccccc12)c1ccc(Cn2cc(Cl)cn2)cc1	–	–	–	–	–	–
COc1ccc(CNC(=O)c2ccc3c(c2)N(C)CCS3)cc1	–	–	–	–	95.9	–
COc1ccc(Br)cc1-c1nc(CCl)cs1	–	–	–	–	95	–
CC1CCN(C(=O)c2[nH]cnc2C(=O)Nc2ccccc2F)CC1	·	–	–	–	·	·
O=C(CSc1nc2ccccc2s1)N1CCCCC1	–	–	–	–	99	–
Cc1occc1C(=O)N/N=C/C=C/c1ccc(N(C)C)cc1	–	–	–	–	99	–
CC1Sc2ccc(S(=O)(=O)CCC(=O)N3CCN(c4ccccc4)CC3)cc2NC1=O (centres undefined)	–	–	–	–	–	–
COc1ccc(Nc2nc(NCC3CCCO3)c3ccccc3n2)c(OC)c1 (centres undefined)	–	–	–	–	98	–
CC1(C)OC(=O)C(=CNCCc2ccc(O)cc2)C(=O)O1	–	–	–	–	88.3	–
CC(NC(=O)CSc1nc2ccc(N)cc2s1)c1ccccc1 (centres undefined)	–	–	–	–	95.8	–
Cc1ccccc1Nc1nc(CSc2nnc(-c3ccoc3C)n2C)cs1	–	–	–	–	97	–
Cc1ccc(C(=O)N/C(=C\c2ccc(-c3cc(Cl)ccc3Cl)o2)C(=O)NCc2cccnc2)cc1	–	–	–	–	–	–
COc1ccccc1Cc1c(-c2ccccc2)nc2ccc(C)cn12	·	·	–	–	·	·
Cc1cccc(-c2nc(CS(=O)CC(=O)NCc3cccs3)c(C)o2)c1 (centres undefined)	–	–	–	–	·	–
O=C(CSc1nnc(-c2cccnc2)n1Cc1ccco1)Nc1cccc(O)c1	–	–	–	–	–	–
C=CCNC(=O)CC1Nc2c3ccccc3nc(=S)n2C1=O (centres undefined)	–	–	–	–	95	–
Cc1ccc(Nc2nnc(SCC(=O)c3c(N)n(C4CC4)c(=O)[nH]c3=O)s2)cc1C	–	–	–	–	–	+
O=[N+]([O-])c1ccc(CNc2ccc(Cl)cc2)s1	–	–	–	–	81	–
Cc1cccc(C)c1NC(=O)C(c1ccc(C#N)cc1)n1c(=O)c(-c2ccccc2)nc2ccccc21 (centres undefined)	·	–	–	–	·	·
COC(=O)C1=C(C)N(Cc2cccc(C(F)(F)F)c2)C(=NCc2ccc(C(F)(F)F)cc2)NC1c1cccc(C(F)(F)F)c1 (centres undefined)	·	·	–	–	·	·
COc1ccc(OC)c(NC(=O)C2(C)CCN2C(=O)CC2CC2)c1 (centres undefined)	·	–	–	–	·	·

Bioassay records (PubChem)
